# Measured values as given in PubChem BioAssay.
# Where “and” joins values, the source holds several entries; their conditions need not be identical. Equal values may be shown once. Records with an inconclusive call do not appear. Calls of active or inactive are those of the source. Unless noted, no stated cut-off is given here; in the data, active means inhibition above about 80%; inactive means the rest. Bridge positions count the residues as written; N and C are the ends. Square brackets hold non-standard residues; d marks the D form. Peptide text beside a SMILES is read from it. * marks the point of attachment. X2 = CCC(C)C(N)C1=NC(C(=O)*)CS1; dOrn = NCCC[C@@H](N)C(=O)O
# Experiments:
# [1] = compounds altering viability of human ES cells (AID 493140; call rule not given here;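 further: cells exposed to compounds for four days before counting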); details: human embryonic stem cell survival screen; stronger effect = higher value
# [2] = P. berghei load reduction in hepatocytes – cell-based, HepG2, luciferase luminescence, HepG2 viability, primary screen (AID 624349; in the data active means parasite load remaining mostly below about 12%, no sharp cut-off; inactive means mostly above about 10%;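 further: 100% = mean of DMSO negative control wells on the same plate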); details: P. berghei liver stage in HepG2, luciferase luminescence, concentration not given here; parasite load remaining: stronger effect = lower value; viability: measured here: HepG2 viability without parasites
# [3] = viability loss in pontine glioma line – cell-based, SU-DIPG-XIII, MIPE5.0, CellTiter-Glo, qHTS, dose response (AID 1347064; cut-off not given, nearly all actives have AC50 up to about 23 µM;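 on AC50: cells exposed to compound for 48 hours before the viability read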); details: CellTiter-Glo ATP luminescence
# [4] = viability loss in pontine glioma line – cell-based, SU-DIPG-XXV, MIPE5.0, CellTiter-Glo, qHTS, dose response (AID 1347065; cut-off not given, nearly all actives have AC50 up to about 26 µM;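 further: cells exposed to compound for 48 hours before ATP readout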); details: CellTiter-Glo ATP luminescence
# [5] = JHH-DIPG-1 glioma cell viability, MIPE5.0 library, CellTiter-Glo luminescence, qHTS (AID 1347067; cut-off not given, nearly all actives have AC50 up to about 26 µM;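 further: cells exposed to compound for 48 hours before readout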); details: JHH-DIPG-1 glioma viability, CellTiter-Glo ATP luminescence
# [6] = growth inhibition of DIPG cells – cell-based, MIPE5.0 library, qHTS (AID 1347068; cut-off not given, nearly all actives have IC50 up to about 30 µM;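 on IC50: cells exposed to compound for 48 hours before viability readout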); details: SU-DIPG-XXV viability
# [7] = viability loss with induced miR-34 in A549 – imaging, A549 dox-inducible miR-34, nuclei and caspase counts, primary screen (AID 1347080;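 active means compounds whose cell count with miR-34 switched on is under 0.7 times the count with it off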); details: A549 miR-34 inducible, Hoechst nuclei count, 48 h
# [8] = MELAS cybrid and Rieske KO viability enhancers – cell-based, MELAS cybrids, Rieske KO mouse fibroblasts, CellTiter-Glo, primary screen (AID 1508586;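 active means mean z-score across replicates of 1.96 or higher in either the MELAS or the Rieske mutant cell line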;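 further: z relative to plate mean and SD of compound and empty wells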); details: low glucose
# [9] = growth inhibition, single agent or in combination, cell-based, chromothripsis tumors, cisplatin or BGB combos (AID 1671449); details: LFS_MB_P medulloblastoma cells;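 further: cells exposed for 96 hours; 0% = vehicle DMSO and 100% = killing by high DMSO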
# [10] = growth inhibition, single agent and combos, cell-based, chromothripsis tumors, cisplatin or BGB combos (AID 1671450); details: HDN33 neuroblastoma cells, stronger effect = higher value;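 further: cells exposed to compound for four days; 0% = vehicle DMSO and 100% = cell killing by high DMSO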
# [11] = growth inhibition, single agents and combos, ICB984, cell-based, cisplatin or BGB combos, synergistic combos for chromothripsis tumors (AID 1671451; call rule not given here;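 further: cells exposed for 96 hours before readout; 0% = vehicle DMSO and 100% = killing by high DMSO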); details: ICB984 medulloblastoma cells, drug combinations, stronger effect = higher value
# [12] = growth inhibition, single agents and combos, LFS_MB_1R, cell-based, cisplatin or BGB combos, synergistic combos for chromothripsis tumors (AID 1671452); details: LFS_MB_1R medulloblastoma cells, stronger effect = higher value;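 further: cells exposed for 96 hours before readout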
# [13] = growth inhibition, single agents and combos, HTB85, cell-based, BGB or cisplatin IC20 combos, synergistic combos for chromothripsis tumors (AID 1671453); details: HTB85 osteosarcoma cells, drug combinations, stronger effect = higher value;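 further: cells exposed for 96 hours before readout; 0% = vehicle DMSO and 100% = high DMSO killing control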
# [14] = growth inhibition, single agents and combos, CRL2098, cell-based, BGB or cisplatin IC20 combos, synergistic combos for chromothripsis tumors (AID 1671454); details: CRL2098 osteosarcoma cells, drug combinations, stronger effect = higher value;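 further: cells exposed for 96 h before readout; 0% = vehicle DMSO and 100% = killing by high DMSO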
# [15] = growth inhibition, single agents and combos, HD-MB03, cell-based, BGB or cisplatin IC20 combos, synergistic combos for chromothripsis tumors (AID 1671455; in the data active means inhibition above about 83%;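 further: 0% = vehicle DMSO and 100% = high DMSO as cytotoxic control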); details: HD-MB03 medulloblastoma cells, stronger effect = higher value
# [16] = growth inhibition, single agents and combos, UWB1.289, cell-based, BGB or cisplatin combos, synergistic combos for chromothripsis tumors (AID 1671456); details: UWB1.289 ovarian carcinoma cells, stronger effect = higher value;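 further: cells exposed to compound for four days; 0% = vehicle DMSO and 100% = killing by high DMSO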
# [17] = growth inhibition, single agents and combos, LFS_MB_2R, cell-based, cisplatin combos, synergistic combos for chromothripsis tumors (AID 1671457); details: LFS_MB_2R medulloblastoma cells, stronger effect = higher value;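 further: cells exposed to compound for four days before readout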
# [18] = growth inhibition, MDA-MB-436, cell-based, BGB or cisplatin combos, synergistic combos for chromothripsis tumors (AID 1671458; call rule not given here;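 further: cells exposed for 96 hours; 0% = vehicle DMSO and 100% = killing by high DMSO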); details: MDA-MB-436 breast carcinoma growth inhibition, drug combinations, stronger effect = higher value
# [19] = UWB1.289_BRCA1 ovarian cancer growth, cell-based, BGB or cisplatin combinations (AID 1671459); details: UWB1.289 BRCA1 ovarian carcinoma, drug combinations, stronger effect = higher value
# [20] = drug combination toxicity in non-malignant astrocytes – cell-based, BGB or cisplatin IC20 combos, cytotoxicity control for chromothriptic childhood tumor combination screen (AID 1671460); details: Human astrocytes, viability inhibition, drug combinations, at 0.5 µM, stronger effect = higher value;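 further: cells exposed to compounds for 96 hours before viability readout; 0% = vehicle and 100% = killing control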
# [21] = BT084 cell growth, single and combined drugs, ICGC_MB145, cisplatin and BGB IC40 combos (AID 1671461); details: BT084 medulloblastoma cells, drug combinations, stronger effect = higher value;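 further: cells exposed to drugs for 96 hours; 0% = vehicle DMSO and 100% = high DMSO full killing control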
# [22] = RCMB18 cell growth, single agent and combined, cisplatin and BGB IC40 combos (AID 1671462); details: RCMB18 medulloblastoma cells, stronger effect = higher value;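 further: cells exposed to compound for four days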
# [23] = CRL1545 cell growth, single agent and combined, cisplatin and BGB IC20 combos (AID 1671464); details: CRL1545 osteosarcoma cells, stronger effect = higher value;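 further: cells exposed to compound for 96 hours before readout; 0% = vehicle DMSO and 100% = high DMSO killing control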
# [24] = stronger effect = lower value, cell number ratio, induced over uninduced
# [25] = measured here: relative caspase fold change +Dox/-Dox
# [26] = measured here: total cells with miR-34 induction, stronger effect = lower value
# [27] = measured here: total cells without miR-34 induction
# [28] = MELAS cybrid survival, CellTiter-Glo 48 h, stronger effect = higher value
# [29] = Rieske KO mouse fibroblast survival, CellTiter-Glo 72 h
# [30] = measured here: combination with BGB IC40, at 0.05 µM
# [31] = measured here: with BGB IC20 combination, at 0.5 µM
# [32] = measured here: with cisplatin IC20 combination, at 0.5 µM
# [33] = measured here: combination with cisplatin, at 0.5 µM
# [34] = measured here: combination with cisplatin, at 5 µM
smiles,measurement,setting,value
CCC(C)C(N)C1=NC(C(=O)N[C@@H](CC(C)C)C(=O)N[C@H](CCC(=O)O)C(=O)N[C@H](C(=O)N[C@H]2CCCCNC(=O)[C@H](CC(N)=O)NC(=O)[C@@H](CC(=O)O)NC(=O)[C@H](Cc3cnc[nH]3)NC(=O)[C@@H](Cc3ccccc3)NC(=O)[C@H]([C@@H](C)CC)NC(=O)[C@@H](CCCN)NC2=O)[C@@H](C)CC)CS1 (some centres undefined) (X2-L[dE]IK[dOrn]I[dF]H[dD]N; lactam 4-C),survival,[1],9.33 (inactive)
same,parasite load remaining,[2],69.3% (inactive)
same,viability,[2],103%
same,outcome,[3],inactive
same,outcome,[4],inactive
same,outcome,[5],inactive
same,outcome,[6],inactive
same,fold change,[7]; [24],0.898 (inactive)
same,fold change,[7]; [25],1.36
same,cell count,[7]; [26],9810
same,cell count,[7]; [27],10900
same,z-score,[8]; [28],0.499 (inactive)
same,z-score,[8]; [29],-0.0886
FC(F)(F)c1ccc(CNc2ccc(Cc3c[nH]c4ncc(Cl)cc34)cn2)cn1,outcome,[3],inactive
same,outcome,[5],inactive
same,outcome,[6],inactive
Cc1c(Cl)cccc1S(=O)(=O)Nc1nc(CCN2CCOCC2=O)cs1,outcome,[3],inactive
same,outcome,[4],inactive
same,outcome,[6],inactive
COC(=O)N[C@@H](C)CNc1nccc(-c2cn(C(C)C)nc2-c2cc(Cl)cc(NS(C)(=O)=O)c2F)n1,outcome,[3],inactive
same,AC50,[4],1.48 µM (active)
same,outcome,[6],inactive
C[C@H]1CNCCCN1S(=O)(=O)c1cccc2cncc(F)c12,outcome,[3],inactive
same,outcome,[5],inactive
same,outcome,[6],inactive
Cc1ccc(NS(=O)(=O)c2ccc3c(c2)C2C=CCC2C(c2ccc(C(=O)O)cc2)N3)cc1C (centres undefined),outcome,[3],inactive
same,outcome,[5],inactive
same,outcome,[6],inactive
Cc1cc(O[C@@H](CCC(F)(F)F)c2ccc(C(=O)NCCC(=O)O)cc2)cc(C)c1-c1ccc(C(C)(C)C)cc1,AC50,[3],11.8 µM (active)
same,AC50,[4],9.34 µM (active)
same,IC50,[6],8.33 µM (active)
COC1CCN(C(=O)c2cc(Cc3n[nH]c(=O)c4ccccc34)ccc2F)CC1,outcome,[3],inactive
same,outcome,[4],inactive
same,outcome,[5],inactive
same,outcome,[6],inactive
same,fold change,[7]; [24],0.934 (inactive)
same,fold change,[7]; [25],0.846
same,cell count,[7]; [26],6330
same,cell count,[7]; [27],6780
same,z-score,[8]; [28],-0.18 (inactive)
same,z-score,[8]; [29],-0.126
same,inhibition,"[9]; at 0.5 µM, stronger effect = higher value",-12.1% (inactive) and -16.1% (inactive)
same,inhibition,"[9]; measured here: combination with BGB IC20, at 0.005 µM",-30.7% and -15.3%
same,inhibition,"[9]; measured here: combination with BGB IC40, at 0.005 µM",-38.1% and -33.1%
same,inhibition,[9]; [30],-30.5% and -42.3%
same,inhibition,"[9]; measured here: combination with cisplatin, at 0.5 µM, stronger effect = higher value",-37.8% and -19.2%
same,inhibition,"[9]; measured here: combination with cisplatin, at 5 µM, stronger effect = higher value",-40.5% and -57.1%
same,inhibition,"[10]; BGB combo, at 5 µM",-13.6% and 13.4%
same,inhibition,[10]; at 0.5 µM,-10.1% (inactive) and -7.74% (inactive)
same,inhibition,"[10]; cisplatin combo, at 5 µM",23.9% and 26%
same,inhibition,[10]; [31],-20.4% and -10.8%
same,inhibition,[10]; [32],5.53% and -9.06%
same,inhibition,"[10]; single agent, at 5 µM",14.4% and 38.9%
same,inhibition,"[11]; BGB IC20 combo, at 0.005 µM",-4.23% and -19.5%
same,inhibition,"[11]; BGB IC40 combo, at 0.005 µM",-0.687% and -29.1%
same,inhibition,"[11]; BGB IC40 combo, at 0.05 µM",-13.2% and -21.3%
same,inhibition,[11]; at 0.5 µM,-24.6% (inactive) and -24.2% (inactive)
same,inhibition,"[11]; cisplatin combo, at 0.05 µM",-19% and -25.6%
same,inhibition,"[11]; cisplatin combo, at 0.5 µM",-40.6% and -12.4%
same,inhibition,"[11]; cisplatin combo, at 5 µM",-8.06% and -25.7%
same,inhibition,"[11]; measured here: 5 uM single agent, at 5 µM",0.595% and -12.2%
same,inhibition,[12]; at 0.5 µM,-26.2% (inactive) and -13.9% (inactive)
same,inhibition,[12]; [30],-15.2% and -8.03%
same,inhibition,[12]; [33],-30.2% and -13%
same,inhibition,[12]; [34],-19.4% and -3.56%
same,inhibition,[13]; at 0.5 µM,-11.4% (inactive) and 6.36% (inactive)
same,inhibition,"[13]; measured here: with BGB IC20, at 0.5 µM",-12.2% and -3.86%
same,inhibition,"[13]; measured here: with BGB IC20, at 5 µM",12.4% and 5.4%
same,inhibition,"[13]; measured here: with cisplatin IC20, at 0.5 µM",-10.7% and 2.43%
same,inhibition,"[13]; measured here: with cisplatin IC20, at 5 µM",15.8% and -12.3%
same,inhibition,"[13]; single agent, at 5 µM",16.7% and 8.18%
same,inhibition,[14]; at 0.5 µM,-48.1% (inactive) and -65.8% (inactive)
same,inhibition,"[14]; measured here: combination with BGB at IC20, at 0.5 µM",-70.3% and -24.2%
same,inhibition,"[14]; measured here: combination with cisplatin at IC20, at 0.5 µM",-35.2% and -114%
same,inhibition,[15]; at 0.5 µM,-3.93% (inactive) and -2.04% (inactive)
same,inhibition,"[15]; measured here: combo with BGB at IC20, at 0.5 µM",-9.33% and -8.78%
same,inhibition,"[15]; measured here: combo with cisplatin at IC20, at 0.5 µM",4.14% and 1.92%
same,inhibition,[16]; at 0.5 µM,-6.03% (inactive) and 1.25% (inactive)
same,inhibition,"[16]; measured here: inhibition with BGB combination, at 0.05 µM",-33.1% and -12.4%
same,inhibition,"[16]; measured here: inhibition with cisplatin combination, at 0.05 µM",-15.7% and -19.5%
same,inhibition,[17]; at 0.5 µM,-18.3% (inactive) and -16.9% (inactive)
same,inhibition,[17]; [33],-12.3% and -23.2%
same,inhibition,[17]; [34],-8.19% and -16.7%
same,inhibition,[18]; at 0.5 µM,-6.48% (inactive) and 5.83% (inactive)
same,inhibition,"[18]; measured here: BGB combination, at 0.5 µM",-20.6% and -13.1%
same,inhibition,"[18]; measured here: BGB combination, at 5 µM",-22% and -12.5%
same,inhibition,"[18]; measured here: cisplatin combination, at 0.5 µM",-7.18% and 13.4%
same,inhibition,"[18]; measured here: cisplatin combination, at 5 µM",19.7% and 25.3%
same,inhibition,"[19]; BGB combination, concentration series, at 5 µM",-17.2% and 8.15%
same,inhibition,[19]; at 0.5 µM,-15.2% (inactive) and 1.82% (inactive)
same,inhibition,"[19]; cisplatin combination, concentration series, at 5 µM",1.96% and 12.2%
same,inhibition,[20],-2.67% (inactive) and 18.6% (inactive)
same,inhibition,[20]; measured here: combo with BGB IC20,-0.687% and 1.82%
same,inhibition,[20]; measured here: combo with cisplatin IC20,-3.5% and 25%
same,inhibition,[21]; at 0.5 µM,-21.1% (inactive) and -16.8% (inactive)
same,inhibition,"[21]; cisplatin combination, at 0.5 µM",-20.5% and -64%
same,inhibition,"[21]; cisplatin combination, at 5 µM",-29.9% and -19.1%
same,inhibition,"[21]; measured here: BGB IC40 combination 0.05 uM, at 0.05 µM",-40% and -3%
same,inhibition,"[21]; single agent, at 5 µM",-18% and 3.41%
same,inhibition,[22]; at 0.5 µM,-19.3% (inactive) and -19.5% (inactive)
same,inhibition,"[22]; cisplatin combo, at 5 µM",-5.98% and -18.2%
same,inhibition,"[22]; measured here: BGB IC40 combination, at 0.05 µM",-15.8% and -4.12%
same,inhibition,[22]; [33],-25.7% and -45.6%
same,inhibition,"[22]; single agent, at 5 µM",-29.2% and -17.7%
same,inhibition,[23]; at 0.5 µM,8.49% (inactive) and 7.34% (inactive)
same,inhibition,[23]; [31],-9.33% and -2.37%
same,inhibition,[23]; [32],16.1% and 10.8%
same,inhibition,"[23]; single agent, at 0.05 µM",5.73% and -15.4%
same,inhibition,"[23]; single agent, at 5 µM",42.8% and 34.1%
